This is a sample that favours compounds with a hit; in the whole collection about 2.1% have one here.
PfM18AAP inh-1 – blocks P. falciparum M18 aspartyl aminopeptidase; recombinant PfM18AAP, H-Glu-NHMec fluorogenic cleavage; inhibition, % at 7.35 µM; 1.2% of 290,000 active; AID 1822;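 active means inhibition above the campaign mean inhibition over all tested compounds plus 3 SD, cut at about 28% in these data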;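 further: 0% = plate median of test compound wells and 100% = 2 mM ZnCl2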
Calb FLC – C. albicans growth modulation with fluconazole; C. albicans CaCi-2 (fluconazole-resistant clinical isolate) + fluconazole, Alamar Blue growth, 48 h; growth inhibition, % (concentration not given with the values); 0.57% of 300,000 active;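 active means growth inhibition above about 58% in most replicates, limit read from the data, passing the limit was not always enough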;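 further: all wells also contain fluconazole at 8 µg/ml as a sub-toxic cotreatment; 0% = median of DMSO wells and 100% = median of geldanamycin control wells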
Rin1 Abl inh – human Rin1-Abl interaction inhibition; TR-FRET Rin1/Abl binding, biochemical; inhibition, % at 7.35 µM; 0.4% of 360,000 active; AID 588664; in the data active means inhibition above about 5%, passing the limit was not always enough
CTSL1 counter-1 – blocks F. hepatica cathepsin L1 in PFM18AAP counter-screen. 0.49% of 300,000 active. inhibition, % at 5.96 µM. recombinant F. hepatica cathepsin L1, Z-Leu-Arg-MCA fluorescence;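 active means inhibition above the mean of all tested compounds plus 3 SD, set per screening campaign, cut at about 17% in these data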;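 further: 0% = plate median of test compound wells and 100% = 1 µM Z-Phe-Ala-diazomethylketone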
PfM18AAP inh-2 – confirmation of Plasmodium falciparum M18 aspartyl aminopeptidase inhibitors; 28% of 2,400 active; shares compounds with PfM18AAP inh-1; inhibition, % at 7.35 µM; recombinant PfM18AAP, H-Glu-NHMec fluorogenic cleavage;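 active means mean inhibition over replicate wells above the hit cutoff set for the earlier primary screen, cut at about 29% in these data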;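 further: 0% = median of test compound wells and 100% = 2 mM ZnCl2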
CTSL1 counter-2 – counter-screen for PFM18AAP inhibitors: confirmation of human cathepsin L inhibitors | shares compounds with PfM18AAP inh-1 | purified cathepsin L1, Z-Leu-Arg-MCA fluorescence | inhibition, % at 5.96 µM | 2,400 tested, under 10 active | AID 2178;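 active means average inhibition across replicates above the hit cutoff set in the earlier primary screen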;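 further: 0% = median of test compound wells and 100% = Z-Phe-Ala-diazomethylketone 1 µM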
Target sequence (P07711 whole entry, looked up): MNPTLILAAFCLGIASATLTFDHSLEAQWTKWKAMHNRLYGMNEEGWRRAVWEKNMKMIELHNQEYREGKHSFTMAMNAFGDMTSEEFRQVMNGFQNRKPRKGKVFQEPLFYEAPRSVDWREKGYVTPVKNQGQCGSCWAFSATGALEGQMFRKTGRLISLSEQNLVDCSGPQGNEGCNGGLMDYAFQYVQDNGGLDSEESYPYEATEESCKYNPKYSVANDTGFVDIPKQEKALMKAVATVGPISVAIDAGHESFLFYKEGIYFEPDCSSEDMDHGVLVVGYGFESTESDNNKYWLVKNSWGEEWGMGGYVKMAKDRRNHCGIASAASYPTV
* marks the source's active call; other numbers are inactive results; ? = inconclusive; nt = not tested or not shown.

SMILES	PfM18AAP inh-1	Calb FLC	Rin1 Abl inh	CTSL1 counter-1	PfM18AAP inh-2	CTSL1 counter-2
COCCOC(=O)c1c(C)n(C)c2ccc(OC(=O)c3c(OC)cccc3OC)cc12	36*	-5	2	-1	-13	-7
CC(=O)c1ccc(NC(=O)CSc2ccc3nnc(-c4cccnc4)n3n2)cc1	1	-6	-9	1	nt	nt
O=C(Nc1cccc([N+](=O)[O-])c1)c1[nH]ncc1Cl	4	?	0	1	nt	nt
Cc1cccc(/C=N\N=C\c2cccc(C)c2)c1	-11	1	-2	-2	nt	nt
CCCCOC(=O)Nc1ccc(S(=O)(=O)Nn2cnnc2)cc1	50*	-4	0	0	50*	0
Cc1cccc(C2NC(=O)c3c(sc(C)c3C)N2)c1O (centres undefined)	52*	4	-1	2	-30	2
O=C(O)C(c1ccccc1)N1C(=O)/C(=C\c2ccc(O)c(O)c2)SC1=S (centres undefined)	49*	1	1	0	28*	-2
CN1c2ccccc2C(C)(C)C12C=Nc1c(cc(N3CCOCC3)c3ccccc13)O2 (centres undefined)	20	7	3	nt	nt	nt
CCCN1C(=O)/C(=C2/C=Cc3ccccc3N2CC)SC1=S	3	-3	-4	1	nt	nt
COc1ccc(S(=O)(=O)N(C)C[C@@H]2OCCCC[C@@H](C)Oc3ccc(NS(=O)(=O)c4cccs4)cc3C(=O)N([C@H](C)CO)C[C@@H]2C)cc1	nt	nt	5	nt	nt	nt
Cc1ccccc1Nc1nc(N)nc(COC(=O)c2ccco2)n1	nt	nt	-1	nt	nt	nt
COc1ccc(CC(N)c2csc(Nc3cc(NCc4ccco4)ncn3)n2)cc1 (centres undefined)	nt	nt	3	nt	nt	nt
Cc1ccc(N=Cc2cccc(O)c2O)c(C)c1	34*	18	4	-1	37*	-4
OC1COC(OCC2OC(OCc3ccccc3)C(O)C(O)C2O)C(O)C1O (centres undefined)	35*	1	3	-1	-3	-9
CC(=O)Nc1ccc(NC(=O)CSc2nc3[nH]ncc3c(=O)n2-c2ccccc2)cc1	49*	5	4	0	1	-6
C=CCn1c(-c2sc3nc(C)cc(C)c3c2N)n[nH]c1=S	43*	-2	-2	2	13	3
COC(=O)[C@@]1(Cc2ccc(F)cc2)[C@H]2c3cc(C(=O)N4CCCC4)n(CCc4ccc(O)c(O)c4)c3C[C@H]2CN1C(=O)c1ccccc1	75*	-6	nt	3	49*	4
CC(CC(=O)O)Nc1ccccc1O (centres undefined)	38*	35	0	-5	8	-1
NS(=O)(=O)c1ccc(-c2ccc(/C=C3\NC(=S)NC3=O)o2)cc1	37*	-2	-2	5	12	-1
Nn1cnnc1N/N=C/c1ccc(Cl)c([N+](=O)[O-])c1	57*	-4	1	1	-41	-4
CN(Cc1ccccc1)C(=O)C(C(=O)c1ccc(F)cc1)n1cc(Cl)ccc1=O (centres undefined)	-13	-1	2	-7	nt	nt
CC(=O)Nc1ccc(NC(=O)Nc2cccc3ccccc23)cc1	-9	6	-2	-3	nt	nt
O=C(CSc1ncn[nH]1)Nc1ncc(C(F)(F)F)cc1Cl	84*	5	2	2	74*	-5
CCC(C)NC(=O)C1CCN(S(=O)(=O)c2ccc3[nH]c(=O)ccc3c2)CC1 (centres undefined)	36*	-8	2	0	-56	-1
CC(Oc1ccccc1)C(=O)Nc1nc(-c2ccccn2)cs1 (centres undefined)	nt	nt	4	nt	nt	nt
SMILES	PfM18AAP inh-1	Calb FLC	Rin1 Abl inh	CTSL1 counter-1	PfM18AAP inh-2	CTSL1 counter-2
O=[N+]([O-])c1ccccc1/C=C/C=N/n1c(-c2ccco2)n[nH]c1=S	32*	-12	-1	2	-15	-2
COc1ccc(CCC(=O)NNC(=O)Nc2cccc(Cl)c2)cc1	-2	5	0	nt	nt	nt
Cc1ccc(C(=O)c2c(C)oc3c2C(=O)C(=O)c2ccccc2-3)cc1	15	29	-7	-6	nt	nt
COc1ccc(NC(=O)NC2CCCc3ccccc32)c(OC)c1 (centres undefined)	3	9	0	-1	nt	nt
C[C@H](CO)N1C[C@H](C)[C@@H](CN(C)Cc2ccccc2)Oc2c(NC(=O)c3ccncc3)cccc2C1=O	nt	nt	1	nt	nt	nt
COc1ccc(-n2nnnc2SCC(=O)c2ccc(O)c(O)c2)cc1	35*	-5	-3	-2	30*	-4
CCOc1ccc(S(=O)(=O)N2CCCC(C(=O)NCC3CCCO3)C2)cc1 (centres undefined)	2	0	-3	-3	nt	nt
COC(=O)/C=C/c1ccc(OC(=O)OC)c(OC(=O)OC)c1	75*	-8	1	-7	34*	-1
Cc1cccc(NC(=S)NCCc2ccccc2)n1	38*	33	1	0	10	1
O=C(O)COc1ccccc1C(Nc1ccccn1)c1cc(Cl)c2cccnc2c1O (centres undefined)	8	-2	3	0	nt	nt
Cc1ccc(C)c(OCC(=O)Nc2c(C)n(C)n(-c3ccccc3)c2=O)c1	nt	nt	5	nt	nt	nt
COc1ccc(N/C=C2\C(=O)CCc3c2oc2cc(Cl)c(O)c(Cl)c32)cc1	23	3	3	-3	10	-2
O=C(N/N=C/c1ccc[nH]1)c1cc2ccccc2cc1O	39*	?	-2	-3	-45	7
CC1CC(C)CN(S(=O)(=O)c2ccc(C(=O)N(C)Cc3ccccc3)cc2)C1 (centres undefined)	nt	nt	-1	nt	nt	nt
COc1ccccc1N(CC(=O)NCc1ccccc1)C(=O)CCC(=O)Nc1nccs1	1	7	2	3	nt	nt
Cc1ccc([N+](=O)[O-])cc1S(=O)(=O)Nc1ccc(O)c(Sc2ncn[nH]2)c1	54*	12	-1	1	38*	-4
COc1cc(C(=O)NC2CCN(Cc3nnnn3Cc3ccc(F)cc3)CC2)cc(OC)c1OC	-3	12	1	-3	nt	nt
CCCCN=Cc1c(C)[nH]n(-c2ccccc2)c1=S	51*	-11	2	5	-18	1
COc1ccc(Nc2nc3c([nH]2)c(=O)[nH]c(=O)n3C)cc1	35*	3	2	2	12	1
COc1cc(/C=C/C(=O)Nc2nnc(CC(C)(C)C)s2)cc(OC)c1OC	34*	15	2	7	-8	2
CN(C)S(=O)(=O)c1ccc(C(=O)Nc2ccccc2C(=O)NCCCN2CCOCC2)cc1	nt	nt	-1	nt	nt	nt
CSc1cccc(N/C(=N/S(=O)(=O)c2ccccc2)NN)c1	38*	-1	0	nt	0	1
O=C(Cc1ccccc1)Nc1nc(=O)c2ccccc2s1	40*	?	1	1	-53	-11
NNc1nc(-c2ccccc2Cl)nc2ccccc12	45*	11	0	3	-4	-4
O=c1cccccc1NCc1ccccc1	42*	14	-4	1	-41	3
O=C(Nc1cccc2ccccc12)N1CCN(Cc2ccccc2)CC1	3	-5	0	-9	nt	nt

Assay outcomes: PubChem BioAssay, several laboratories
